Our source for the growth inhibition values is PubChem BioAssay (NCI).

The structures appear in SMILES notation. Compounds without any hit were thinned out: in the full panel of roughly 79,000, 15% have a hit. A number with no mark means an inactive call. The source made the active and inactive calls. Cut-off read from the data, not from the text of the source: active = growth inhibition above about 70%; inactive = the rest.

Assay [1] can be described thus: NCI Yeast Anticancer Drug Screen. Data for the rad50 strain (AID 155).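 Note: 0% = growth of vehicle-only cultures of the same strain.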 Particulars: S. cerevisiae rad50 strain growth inhibition, stronger effect = higher value. The gist of the method:
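Yeast carrying a defined DNA repair defect were exposed to test compounds, and growth was compared with vehicle-treated controls to give percent inhibition.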

A short description of assay [2]: NCI Yeast Anticancer Drug Screen. Data for the mec2-1 strain (AID 157). As to conditions: S. cerevisiae mec2-1 strain, stronger effect = higher value. The method in brief:
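Cells of the genetically defined mec2-1 yeast strain are incubated with test compound. Inhibition of growth is calculated against vehicle-treated controls.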

The nature of assay [3]: NCI Yeast Anticancer Drug Screen. Data for the sgs1 mgt1 strain (AID 161).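 Note: 0% = growth of cultures given vehicle only.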 As to conditions: S. cerevisiae sgs1 mgt1 strain, stronger effect = higher value. The method in brief: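 Test agents were incubated with a DNA-repair-mutant yeast strain. Growth was then read and compared against vehicle-treated controls.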
A short description of assay [4]: NCI Yeast Anticancer Drug Screen. Data for the cln2 rad14 strain (AID 165).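 Note: 0% = growth equal to vehicle treated cultures.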 As to conditions: S. cerevisiae cln2 rad14 strain, stronger effect = higher value. The gist of the method: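 The screen exposed genetically defined yeast (cln2 rad14) to test compounds and scored growth inhibition relative to vehicle-treated controls.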
Assay [5] in a line: NCI Yeast Anticancer Drug Screen. Data for the bub3 strain (AID 167). Particulars: S. cerevisiae bub3 mutant strain, stronger effect = higher value. The gist of the method:
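Compounds were applied to a genetically altered yeast strain carrying a cell-cycle control defect. Growth inhibition was scored against vehicle-treated controls.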

The nature of assay [6]: NCI Yeast Anticancer Drug Screen. Data for the mlh1 rad18 strain (AID 175). As to conditions: S. cerevisiae mlh1 rad18 strain growth inhibition, stronger effect = higher value. The method in brief:
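Compound-treated yeast growth, normalised to vehicle controls. Strain bears defined DNA repair mutations.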

The mark [7] stands for this setting: at 5.0 µM (retest, dose inferred, filed as 0.5).
Where [8] appears, read: at 50.0 µM (retest, dose inferred, filed as 5.0).

As for `O=C(Nc1ccc(F)cc1)ON=C1CCCCC1`, the growth inhibition in assay [1] (setting [7]) was 56%; in assay [1] (setting [8]) it was 99% (active); in assay [1] (at 50.0 µM), 90.2% (active); in assay [2] (setting [7]) it was 46%; in assay [2] (setting [8]) it was 100% (active); in assay [2] (at 50.0 µM), 92.3% (active). In addition, the growth inhibition is 56% in assay [3] (setting [7]); 99% (active) in assay [3] (setting [8]); 91.5% (active) in assay [3] (at 50.0 µM); 33% in assay [4] (setting [7]); 99% (active) in assay [4] (setting [8]); 90.8% (active) in assay [4] (at 50.0 µM). The growth inhibition in assay [5] (setting [7]) was 45%; in assay [5] (setting [8]), 66%; in assay [5] (at 50.0 µM), 91.1% (active); in assay [6] (setting [7]), 69%; in assay [6] (setting [8]), 99% (active); in assay [6] (at 50.0 µM), 90.4% (active).

As for `N#C/C=C(\c1ccccc1)c1c[nH]c2ccccc12`, the growth inhibition in assay [1] (setting [7]) was -144%; in assay [1] (setting [8]), 97% (active); in assay [1] (at 50.0 µM), 97.5% (active); in assay [2] (setting [7]) it was -46%; in assay [2] (setting [8]), 99% (active); in assay [2] (at 50.0 µM), 98.1% (active). Besides, the growth inhibition is -62% in assay [3] (setting [7]); 98% (active) in assay [3] (setting [8]); 98.7% (active) in assay [3] (at 50.0 µM); -58% in assay [4] (setting [7]); 98% (active) in assay [4] (setting [8]); 95.8% (active) in assay [4] (at 50.0 µM). Moreover, the growth inhibition was -63% in assay [5] (setting [7]); 97% (active) in assay [5] (setting [8]); 97% (active) in assay [5] (at 50.0 µM); -120% in assay [6] (setting [7]); 98% (active) in assay [6] (setting [8]); 98.2% (active) in assay [6] (at 50.0 µM).

Turning to `CCN(CC)CCOc1ccc(/C(C#N)=C/c2ccc(C(F)(F)F)cc2)cc1`, the growth inhibition in assay [1] (setting [7]) is 36%; in assay [1] (setting [8]) it was 96% (active); in assay [1] (at 50.0 µM) it was 75.5% (active); in assay [2] (setting [7]) it was 34%; in assay [2] (setting [8]), 99% (active); in assay [2] (at 50.0 µM), 48.6%. The growth inhibition in assay [3] (setting [7]) was 65%; in assay [3] (setting [8]), 98% (active); in assay [3] (at 50.0 µM) it was 90.5% (active); in assay [4] (setting [7]), 48%; in assay [4] (setting [8]) it was 90% (active); in assay [4] (at 50.0 µM), 69.3%. Besides, the growth inhibition in assay [5] (setting [7]) was 54%; in assay [5] (setting [8]) it was 98% (active); in assay [5] (at 50.0 µM), 54.1%; in assay [6] (setting [7]) it was 38%; in assay [6] (setting [8]), 99% (active); in assay [6] (at 50.0 µM), 90.8% (active).

For `O=c1cc(-c2ccccc2)[nH]c2ccc(N3CCCC3)cc12`, the growth inhibition is 17% in assay [1] (setting [7]); 26% in assay [1] (setting [8]); -26.8% in assay [1] (at 50.0 µM); 7% in assay [2] (setting [7]); 9% in assay [2] (setting [8]); -4.35% in assay [2] (at 50.0 µM). Besides, the growth inhibition in assay [3] (setting [7]) is 13%; in assay [3] (setting [8]) it was 13%; in assay [3] (at 50.0 µM) it was -29.9%; in assay [4] (setting [7]), 0%; in assay [4] (setting [8]) it was 7%; in assay [4] (at 50.0 µM) it was 7.25%. Moreover, the growth inhibition in assay [5] (setting [7]) was 14%; in assay [5] (setting [8]), 6%; in assay [5] (at 50.0 µM) it was -8.65%; in assay [6] (setting [7]), 11%; in assay [6] (setting [8]), 5%; in assay [6] (at 50.0 µM), 0.5%.

With `CC(=O)Nc1ccc2c(c1)C(=O)c1cccc(F)c1-2`, the growth inhibition in assay [1] (setting [7]) was 6%; in assay [1] (setting [8]), 93% (active); in assay [1] (at 50.0 µM), 90% (active); in assay [2] (setting [7]) it was -2%; in assay [2] (setting [8]), 54%; in assay [2] (at 50.0 µM), 25.8%. Further, the growth inhibition in assay [3] (setting [7]) is -4%; in assay [3] (setting [8]), 69%; in assay [3] (at 50.0 µM), 51.2%; in assay [4] (setting [7]), -2%; in assay [4] (setting [8]) it was 38%; in assay [4] (at 50.0 µM), 12%. Moreover, the growth inhibition in assay [5] (setting [7]) was 1%; in assay [5] (setting [8]), 17%; in assay [5] (at 50.0 µM), 12.2%; in assay [6] (setting [7]), 3%; in assay [6] (setting [8]), 82% (active); in assay [6] (at 50.0 µM) it was 45.9%.

For the compound `CCC1(C)CCC2(C)C(CCC3C4(C)CCCC32OC4=O)C1` (stereo not given), the growth inhibition in assay [1] (setting [7]) is 16%; in assay [1] (setting [8]), 93% (active); in assay [1] (at 50.0 µM) it was 97.5% (active); in assay [2] (setting [7]), -2%; in assay [2] (setting [8]) it was 96% (active); in assay [2] (at 50.0 µM) it was 94.3% (active). For the same compound, the growth inhibition in assay [3] (setting [7]) is 2%; in assay [3] (setting [8]) it was 97% (active); in assay [3] (at 50.0 µM), 96.8% (active); in assay [4] (setting [7]), -9%; in assay [4] (setting [8]), 92% (active); in assay [4] (at 50.0 µM), 91.9% (active). In addition, the growth inhibition in assay [5] (setting [7]) was 15%; in assay [5] (setting [8]), 98% (active); in assay [5] (at 50.0 µM), 96.2% (active); in assay [6] (setting [7]) it was -10%; in assay [6] (setting [8]), 92% (active); in assay [6] (at 50.0 µM), 92.2% (active).

Take `CN(C)c1cc2nc3ccccc3nc2cc1O`: the growth inhibition in assay [1] (setting [7]) is 2%; in assay [1] (setting [8]), 46%; in assay [1] (at 50.0 µM) it was 62.9%; in assay [2] (setting [7]), -1%; in assay [2] (setting [8]), 53%; in assay [2] (at 50.0 µM), 15.6%. Besides, the growth inhibition in assay [3] (setting [7]) is -1%; in assay [3] (setting [8]), 26%; in assay [3] (at 50.0 µM), 34.6%; in assay [4] (setting [7]), -7%; in assay [4] (setting [8]), 34%; in assay [4] (at 50.0 µM), 45.8%. Also, the growth inhibition in assay [5] (setting [7]) is -3%; in assay [5] (setting [8]), 59%; in assay [5] (at 50.0 µM), 94.5% (active); in assay [6] (setting [7]), 7%; in assay [6] (setting [8]) it was 76% (active); in assay [6] (at 50.0 µM) it was 81.9% (active).

Consider `Cc1cc(SC#N)cc(C)c1O`, for which the growth inhibition in assay [1] (setting [7]) was 6%; in assay [1] (setting [8]), 65%; in assay [1] (at 50.0 µM), 82% (active); in assay [2] (setting [7]) it was -3%; in assay [2] (setting [8]) it was 47%; in assay [2] (at 50.0 µM) it was 63.1%. Moreover, the growth inhibition in assay [3] (setting [7]) was -1%; in assay [3] (setting [8]) it was 45%; in assay [3] (at 50.0 µM), 74% (active); in assay [4] (setting [7]), 32%; in assay [4] (setting [8]), 69%; in assay [4] (at 50.0 µM) it was 49%. Also, the growth inhibition in assay [5] (setting [7]) is -4%; in assay [5] (setting [8]) it was 63%; in assay [5] (at 50.0 µM), 78.9% (active); in assay [6] (setting [7]) it was -5%; in assay [6] (setting [8]) it was 81% (active); in assay [6] (at 50.0 µM) it was 83.5% (active).

In the case of `Clc1ccc(/C=C\c2ccncc2)cc1`, the growth inhibition in assay [1] (setting [7]) is 3%; in assay [1] (setting [8]), 58%; in assay [1] (at 50.0 µM), 48.2%; in assay [2] (setting [7]), 4%; in assay [2] (setting [8]) it was 51%; in assay [2] (at 50.0 µM), 44.9%. Further, the growth inhibition in assay [3] (setting [7]) is 4%; in assay [3] (setting [8]) it was 59%; in assay [3] (at 50.0 µM), 29.1%; in assay [4] (setting [7]), 1%; in assay [4] (setting [8]), 7%; in assay [4] (at 50.0 µM) it was 29.7%. Further, the growth inhibition in assay [5] (setting [7]) was 4%; in assay [5] (setting [8]), 39%; in assay [5] (at 50.0 µM), 30%; in assay [6] (setting [7]) it was -1%; in assay [6] (setting [8]), 32%; in assay [6] (at 50.0 µM), 62%.

Consider `O=[N+]([O-])C1C(c2ccccc2)CC=CC1N1CCCC1` (stereo not given), for which the growth inhibition in assay [1] (setting [7]) is 2%; in assay [1] (setting [8]) it was 97% (active); in assay [1] (at 50.0 µM), 98.5% (active); in assay [2] (setting [7]), 15%; in assay [2] (setting [8]), 95% (active); in assay [2] (at 50.0 µM), 98% (active). Also, the growth inhibition in assay [3] (setting [7]) is 17%; in assay [3] (setting [8]), 97% (active); in assay [3] (at 50.0 µM) it was 98% (active); in assay [4] (setting [7]) it was -2%; in assay [4] (setting [8]) it was 85% (active); in assay [4] (at 50.0 µM), 93.9% (active). Moreover, the growth inhibition in assay [5] (setting [7]) was -3%; in assay [5] (setting [8]), 95% (active); in assay [5] (at 50.0 µM), 97.3% (active); in assay [6] (setting [7]) it was 7%; in assay [6] (setting [8]), 98% (active); in assay [6] (at 50.0 µM), 98.2% (active).
